Read-out in assay [1]: Plasminogen activator inhibitor-1 (PAI1), SERPINE1 (gene 5054)
Description: BSK_MyoF_PAI1: BioMAP Diversity Plus: MyoF Assay for Plasminogen activator inhibitor-1 (PAI1) Biomarker Activity (AID 2284256).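 On outcome: PAI-1 read 24 h after compound addition.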 Conditions: primary human lung fibroblasts. The procedure, abridged:
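MyoF lung fibroblasts, human primary; compound 24 h; PAI-1 ELISA; positive-direction fit vs DMSO baseline; parallel SRB total-protein staining for cytotoxicity.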

Read-out in assay [2]: Interleukin-8 (IL8), CXCL8 (gene 3576)
Description: BSK_MyoF_IL8: BioMAP Diversity Plus: MyoF Assay for Interleukin-8 (IL8) Biomarker Activity (AID 2284261). Conditions: primary human lung fibroblasts. Summed up:
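Lung fibroblasts (human primary) → chemical exposure → 24 h → IL-8 measured by ELISA. Signal increase scored versus DMSO control.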

Read-out in assay [3]: Decorin, DCN (gene 1634)
Description: BSK_MyoF_Decorin: BioMAP Diversity Plus: MyoF Assay for Decorin Biomarker Activity (AID 2284265). Conditions: primary human lung fibroblasts. The procedure, abridged: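 ELISA readout of decorin, 24 h post-dosing; primary human lung fibroblast (MyoF) culture; gain-of-signal fit vs DMSO baseline.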

Assay [4] can be described thus: BSK_MyoF_SRB: Viability Assessment in the BioMAP Diversity Plus: MyoF Assay (AID 2284267).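 Further: total protein by SRB absorbance in parallel cultures as cytotoxicity measure.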 The following applies: primary human lung fibroblasts. Summed up: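 Cytotoxicity in primary human lung fibroblasts is gauged by SRB total-protein staining 24 h after dosing, with DMSO as the negative control.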
Read-out in assay [5]: Matrix Metallopeptidase 1 (MMP1), MMP1 (gene 4312)
Kind of assay: BSK_MyoF_MMP1: BioMAP Diversity Plus: MyoF Assay for Matrix Metallopeptidase 1 (MMP1) Biomarker Activity (AID 2284268). Conditions: primary human lung fibroblasts. Summed up: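 Cells: human lung fibroblasts. Exposure: 24 h chemical dosing. Detection: ELISA for MMP1. Analysis: upward fitting against DMSO negative control.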

Read-out in assay [6]: TIMP metallopeptidase inhibitor 1 (TIMP1), TIMP1 (gene 7076)
Kind of assay: BSK_MyoF_TIMP1: BioMAP Diversity Plus: MyoF Assay for TIMP metallopeptidase inhibitor 1 (TIMP1) Biomarker Activity (AID 2284269). Conditions: primary human lung fibroblasts. Summed up:
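Fibroblasts from human lung are dosed with chemical, cultured 24 h, and assayed for TIMP-1 by ELISA. Increases over the DMSO baseline are scored, with SRB total-protein staining run in parallel for cytotoxicity.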

Read-out in assay [7]: Interleukin-8 (IL8), CXCL8 (gene 3576)
Kind of assay: BSK_KF3CT_IL8: BioMAP Diversity Plus: KF3CT Assay for Interleukin-8 (IL8) Biomarker Activity (AID 2284254). The following applies: primary human keratinocytes with fibroblasts. Summed up: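 IL-8 read-out: ELISA, 24 h post-dose, human skin primary co-culture (keratinocytes + foreskin fibroblasts). DMSO = baseline; positive-direction fit.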

Read-out in assay [8]: Macrophage Inflammatory Protein-1 Alpha (MIP1a), CCL3 (gene 6348)
Kind of assay: BSK_IMphg_MIP1a: BioMAP Diversity Plus: IMphg Assay for Macrophage Inflammatory Protein-1 Alpha (MIP1a) Biomarker Activity (AID 2284255). The following applies: primary human endothelial cells with macrophages. Summed up: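 Co-culture of human venular endothelial cells and macrophages exposed to compounds for 24 h; MIP-1a measured by ELISA relative to DMSO. Cytotoxicity assessed in parallel cultures by sulforhodamine B total-protein staining at 560 nm.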

Read-out in assay [9]: CD69, CD69 (gene 969)
Description: BSK_IMphg_CD69: BioMAP Diversity Plus: IMphg Assay for CD69 Biomarker Activity (AID 2284257). The following applies: primary human endothelial cells with macrophages. Summed up: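 Human venular endothelial cells co-cultured with macrophages; CD69 quantified by ELISA 24 h after compound addition. Activity fitted in the positive direction relative to DMSO baseline; cytotoxicity tracked in parallel cultures via SRB total-protein staining.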

Read-out in assay [10]: Monocyte Chemoattractant Protein-1 (MCP1), CCL2 (gene 6347)
Kind of assay: BSK_BF4T_MCP1: BioMAP Diversity Plus: BF4T Assay for Monocyte Chemoattractant Protein-1 (MCP1) Biomarker Activity (AID 2284259). Conditions: primary human bronchial epithelial cells with fibroblasts. The procedure, abridged: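 Co-culture of bronchial epithelial cells and dermal fibroblasts dosed with chemical; MCP-1 measured by ELISA 24 h later. Activity fitted in positive direction versus DMSO; cytotoxicity checked by SRB staining in parallel cultures.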

Read-out in assay [11]: Intercellular Adhesion Molecule 1 (ICAM1), ICAM1 (gene 3383)
Kind of assay: BSK_BF4T_ICAM1: BioMAP Diversity Plus: BF4T Assay for Intercellular Adhesion Molecule 1 (ICAM1) Biomarker Activity (AID 2284260). The following applies: primary human bronchial epithelial cells with fibroblasts. Summed up:
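Co-culture of human bronchial epithelial cells and dermal fibroblasts exposed 24 h to chemical; cell-surface ICAM-1 quantified by ELISA. Parallel SRB total-protein staining assessed cytotoxicity; activity fitted relative to DMSO.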

Read-out in assay [12]: CD90, THY1 (gene 7070)
Kind of assay: BSK_BF4T_CD90: BioMAP Diversity Plus: BF4T Assay for CD90 Biomarker Activity (AID 2284262). Conditions: primary human bronchial epithelial cells with fibroblasts. Summed up: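 Co-culture of human bronchial epithelial cells and dermal fibroblasts, 24 h compound exposure. Cell-surface CD90 measured by ELISA relative to DMSO; parallel SRB total-protein staining for cytotoxicity.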

Read-out in assay [13]: Interleukin-8 (IL8), CXCL8 (gene 3576)
Description: BSK_BF4T_IL8: BioMAP Diversity Plus: BF4T Assay for Interleukin-8 (IL8) Biomarker Activity (AID 2284263). The following applies: primary human bronchial epithelial cells with fibroblasts. Summed up:
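Human bronchial epithelial cells with dermal fibroblasts co-culture; IL-8 measured by ELISA 24 hours after dosing, fitted vs DMSO. Cytotoxicity tracked in parallel cultures by SRB total-protein staining.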

Read-out in assay [14]: KRT18 (gene 3875)
Kind of assay: BSK_BF4T_Keratin818: BioMAP Diversity Plus: BF4T Assay for Keratin 818 Biomarker Activity (AID 2284266). The following applies: primary human bronchial epithelial cells with fibroblasts. The procedure, abridged:
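Co-culture of human bronchial epithelial cells and dermal fibroblasts, chemical exposure 24 h. Keratin 8/18 measured by ELISA; positive-direction fit vs DMSO. SRB total protein run in parallel cultures for cytotoxicity.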

Read-out in assay [15]: Matrix Metallopeptidase 1 (MMP1), MMP1 (gene 4312)
Description: BSK_BF4T_MMP1: BioMAP Diversity Plus: BF4T Assay for Matrix Metallopeptidase 1 (MMP1) Biomarker Activity (AID 2284270). Conditions: primary human bronchial epithelial cells with fibroblasts. The procedure, abridged: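 Co-culture of human bronchial epithelial cells and dermal fibroblasts; MMP-1 levels measured by ELISA 24 hours after chemical dosing, relative to DMSO. Cytotoxicity checked in parallel cultures by SRB total-protein staining.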

Read-out in assay [16]: Matrix Metallopeptidase 3 (MMP3), MMP3 (gene 4314)
Kind of assay: BSK_BF4T_MMP3: BioMAP Diversity Plus: BF4T Assay for Matrix Metallopeptidase 3 (MMP3) Biomarker Activity (AID 2284271). Conditions: primary human bronchial epithelial cells with fibroblasts. Summed up:
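Co-culture of human bronchial epithelial cells and dermal fibroblasts dosed 24 h; MMP-3 measured by ELISA, positive-direction fit versus DMSO. Cytotoxicity tracked by SRB total-protein staining (560 nm) in parallel cultures.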

Read-out in assay [17]: Plasminogen Activator Inhibitor-1 (PAI1), SERPINE1 (gene 5054)
Kind of assay: BSK_BF4T_PAI1: BioMAP Diversity Plus: BF4T Assay for Plasminogen Activator Inhibitor-1 (PAI1) Biomarker Activity (AID 2284273). The following applies: primary human bronchial epithelial cells with fibroblasts. The procedure, abridged:
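Co-culture of human bronchial epithelial cells and dermal fibroblasts exposed to compound for 24 h. PAI-1 measured by ELISA; activity fitted in positive direction versus DMSO. Parallel SRB staining assessed overt cytotoxicity.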

The nature of assay [18]: BSK_BF4T_SRB: Viability Assessment in the BioMAP Diversity Plus: BF4T Assay (AID 2284274). The following applies: primary human bronchial epithelial cells with fibroblasts. The procedure, abridged:
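Co-culture of human bronchial epithelial cells and dermal fibroblasts (BioMAP BF4T) exposed 24 h. Total protein by sulforhodamine B staining (0.1% SRB after 10% TCA fixation, 560 nm) in parallel cultures; fitted vs DMSO.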

Read-out in assay [19]: urokinase Plasminogen Activator (uPA), PLAU (gene 5328)
Description: BSK_BF4T_uPA: BioMAP Diversity Plus: BF4T Assay for urokinase Plasminogen Activator (uPA) Biomarker Activity (AID 2284275). The following applies: primary human bronchial epithelial cells with fibroblasts. Summed up: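 Co-culture of human bronchial epithelial cells and dermal fibroblasts; uPA quantified by ELISA 24 hours after dosing, fitted relative to DMSO. Parallel SRB total-protein staining assessed overt cytotoxicity.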

Read-out in assay [20]: Matrix Metallopeptidase 9 (MMP9), MMP9 (gene 4318)
Description: BSK_BF4T_MMP9: BioMAP Diversity Plus: BF4T Assay for Matrix Metallopeptidase 9 (MMP9) Biomarker Activity (AID 2284276). The following applies: primary human bronchial epithelial cells with fibroblasts. Summed up: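 Co-culture of human bronchial epithelial cells and dermal fibroblasts dosed for 24 h; MMP-9 quantified by ELISA and fitted upward versus DMSO. Cytotoxicity monitored in parallel cultures by SRB total-protein staining at the biomarker time point.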

This is an account of results in PubChem BioAssay (EPA / NIEHS).

Several values for one entry are separate records, joined by “and”; a condition that tells them apart may be missing. Identical values can stand only once. Where a structure was tested more than once in an assay, its records may differ in their call. Activity calls are given as the source filed them. How the source made its calls: active means hit-call score of the fitted dose curve at least 0.9, where 1 is the maximum; inactive means score below 0.9.

For `S=P(N1CC1)(N1CC1)N1CC1`, the outcome in assay [1], in assay [2], in assay [3], in [4], in assay [5] and in assay [6] was inactive.
As to `NCC(F)(F)C(F)(F)C(F)(F)C(F)(F)F`, the outcome in assay [7], in [8], in assay [1], in assay [9], in assay [10] and in assay [11] was inactive. The outcome in assay [2], in [12], in assay [13], in assay [3], in [14] and in assay [4] was inactive. The outcome in [5], in [6], in assay [15], in assay [16], in assay [17] and in [18] was inactive. Moreover, the outcome in assay [19] and in assay [20] was inactive. Moreover, the AC50 (usually the concentration giving half of the maximal activity seen) in assay [6] was 307 nM (active).
For the molecule `FC(F)(F)C(F)(F)C(F)(F)C(F)(F)C(F)(F)C(F)(F)I`, the outcome in assay [7], in assay [8], in [9], in [10], in assay [11] and in assay [2] was inactive. For the same molecule, the result in assay [12], in assay [13], in [3], in [14], in assay [6] and in assay [15] was inactive. The result in [16], in assay [17], in assay [18], in assay [19] and in assay [20] was inactive. For the same molecule, the AC50 in assay [1] was 38.6 µM (active) and 22.2 µM (active); in assay [4] it was 25.6 µM (active) and 26.5 µM (active); in assay [5], 14 µM (active) and 21.6 µM (active).
With `Cc1cccc(O)c1C`, the outcome in [1], in assay [2], in assay [3], in assay [4], in [5] and in [6] was inactive.
